From PubChem BioAssay (NCI) come the findings set out here.

This is part of a sample that, as a whole, favours compounds with a hit. Of some 83,000 tested, about 20% had one in any assay.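 In brief: 96-well plates, 48 h treatment, single concentration, percent growth endpoint.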 Unmarked numbers belong to inactive results. Active and inactive are the calls of the source. The calls were made as follows: active = growth percent below 10; inactive = the rest.

This assay concerns RXF 393 renal. As to the kind of experiment: NCI-60 one-dose screen, 48 h (100 = growth as untreated, 0 = no growth, -100 = all killed). As to conditions: 10 µM unless noted.
Turning to `CCSc1nc(NC)c2cc(-c3ccc(C(F)(F)F)cc3)ccc2n1`, the growth was 90.5%. For `Cc1nc(-c2ccccc2)cc2c(O)c(C(=O)NN)[nH]c(=O)c12`, the growth was 101%. With `Cc1ccc(S(=O)(=O)N2CCCC2CO)cc1` (centres undefined) the figure was 103%; with `CCOC(=O)c1cc(-c2ccc([N+](=O)[O-])cc2)n(-c2ccc(C(=O)O)c(O)c2)c1C`, 39%; with `COc1cc(CNS(=O)(=O)c2ccc(C)cc2)ccc1OCc1cn(-c2ccc(Br)cc2)nn1`, 97.1%. With `O=C(/C=C/c1ccccc1)c1cccc(OCCCOc2cccc(C(=O)/C=C/c3ccccc3)c2)c1` the figure was 94.9%; with `C=CCc1c(O)c(C(=O)/C=C/c2ccc(Cl)cc2)c(OC)c2ccoc12`, 21.9%; with `COc1ccc(-c2nc3c(c(-c4ccccc4)nn3-c3ccccc3)c(-c3ccc(N4CCOCC4)cc3)c2C#N)cc1`, 38.6%. With `O=C1/C(=C/c2ccc(Cl)cc2)COc2ccc(O)c(O)c21` the figure was 9.7% (active); with `CN(C)c1ccc(Nc2cc(-c3cccc(OC(F)(F)F)c3)nc3ccc(N4CCCC4)cc23)cc1`, 88.8%.

Turning to `O=C(c1ccc(-c2nc(CSc3nc4ccccc4s3)no2)cc1)N1CCSCC1`, the growth was 110%. Turning to `N=C(N)c1ccc(-c2ccc(-c3ccc(Cl)cc3)s2)nc1`, the growth was 60.1%. Consider `COC(=O)c1c2c(c(C)[n+]([O-])c1C)C(=O)C=C(NCc1ccc(OC)cc1)C2=O`, for which the growth is -32.7% (active).

For `O=C1/C(=C/c2ccc(Cl)cc2)COc2ccc(O)cc21`, the growth was 97.9%.
